Hit rate of the full screen: of about 360,000 compounds, about 2,300 (0.64%) were called active. What follows is part of a selection rich in actives, with near analogues and random picks from the rest. Unmarked numbers belong to inactive results. No stated cut-off is given here; in the data, active means inhibition mostly above about 40% (no sharp cut-off); inactive means mostly below about 27%.

As usually defined, the inhibition is the change of the read-out against control, counted positive when it falls.

This assay deals with Sentrin-specific protease 8 (Homo sapiens) (UniProt Q96LD8). The experiment in a line: human SENP8 protease inhibitors, primary screen, biochemical, fluorescence, Nedd8 protein substrate, uHTS (AID 602440). The conditions noted are these: recombinant SENP8, Nedd8 substrate fluorescence; at 20 µM; active compounds read high.
Sequence of Sentrin-specific protease 8 (Homo sapiens) (Q96LD8 whole entry, looked up): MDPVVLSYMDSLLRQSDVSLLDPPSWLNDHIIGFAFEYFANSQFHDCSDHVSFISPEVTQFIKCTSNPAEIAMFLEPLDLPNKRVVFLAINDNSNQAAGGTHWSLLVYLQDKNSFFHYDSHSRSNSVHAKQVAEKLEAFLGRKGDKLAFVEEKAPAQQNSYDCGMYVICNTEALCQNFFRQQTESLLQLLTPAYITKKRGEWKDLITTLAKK
With `Cc1nc2ccccc2n1CC(O)c1ccccc1` (stereo unspecified), the inhibition was 0.7%.

As to `CN(CC(=O)NNC(=O)CNC(=O)c1ccccc1Cl)S(=O)(=O)c1ccc(Cl)cc1`, the inhibition was 10.1%.

On to `CCOc1cc(NC(=O)Nc2ccccc2)c(OCC)cc1NC(=O)CC`, for which the inhibition was -0.4%.

Turning to `CCC1CCCCN1C(=O)Nc1cccc(NC(=O)N2CCCCC2CC)c1` (stereo unspecified), the inhibition is 13%.

Consider `CCOCCCNC(=O)c1c[nH]c2cc(C)ccc2c1=O`, for which the inhibition was 5.8%.

As to `COc1cccc2c1C(=O)c1c(O)c3c(c(O)c1C2=O)CC(O)(C(C)=NNC(=O)c1ccc(Cl)c(Cl)c1)CC3OC1CC(N)C(O)C(C)O1` (stereo unspecified), the inhibition was 46.6% (active).

On to `CCN(CC)CCCNC(=O)CCn1nc(-c2ccc(Cl)cc2)ccc1=O`, for which the inhibition was 13.2%.

In the case of `COC(=O)C1=C(C(=O)c2ccc(C)cc2)C(c2ccccc2)n2nnnc2N1` (stereo unspecified), the inhibition was 44.3% (active).

On to `CCOc1cc(/C=N/NC(=O)c2ccncc2)cc(Br)c1O`, for which the inhibition was 19.2%.

For `CCc1ccccc1NC(=O)NCCN1CCCCC1`, the inhibition was 12.7%.

In the case of `O=C(N=C1SC2CS(=O)(=O)CC2N1Cc1ccccc1)c1ccccc1` (stereo unspecified), the inhibition is 13.8%.

Regarding `O=C(CSc1ccc([N+](=O)[O-])cn1)Nc1ccc(N2CCOCC2)cc1`, the inhibition was 37.7%.

For `O=C(Nc1cc2c3c(c1)C1CCCC1CN3CC1CCCC21)c1ccc([N+](=O)[O-])cc1` (stereo unspecified), the inhibition was 40.6% (active).

`O=C(Cc1ccccc1)Nc1ccc(C(=O)Nc2ccccc2C(=O)O)cc1`: the inhibition was -13.4%.

As to `Cc1ccc(S(=O)(=O)N2[C@@H](c3cccc4ccccc34)C(C(=O)O)=C[C@H]2C(C)(C)C)cc1`, the inhibition is 1.1%.

In the case of `Cc1ccc(S(=O)(=O)n2oc(=O)c(C3CCCCC3)c2N)cc1`, the inhibition was 7.6%.

On to `FC(F)(F)c1cc(C(F)(F)F)c2ccc(N3CCN(c4ccccc4)CC3)nc2n1`, for which the inhibition is -2.9%.

As to `O=C(Nc1ccc2c(c1)[C@@H]1C[C@@H](CC(=O)N3CCCCC3)O[C@@H](CO)[C@@H]1O2)NC1CCCCC1`, the inhibition was 15.5%.

For the compound `CN1/C(=c2/s/c(=C3/C(=O)N(c4ccccc4)NC3=Nc3ccccc3)n(C)c2=O)C(C)(C)c2ccccc21`, the inhibition is 54.8% (active).

Consider `CC1=NOC(=O)/C1=C\c1ccccc1`, for which the inhibition was 42.9% (active).

Regarding `Cc1ccc(S(=O)(=O)N(CC(=O)NN=C2CCN(C)CC2)c2ccc(F)cc2)cc1`, the inhibition is 10.4%.

Consider `OCc1n[nH]c(CO)n1`, for which the inhibition is 6.5%.

For the compound `CCCN=C1NC(=O)C(CC(=O)NCCc2ccc(OC)c(OC)c2)S1` (stereo unspecified), the inhibition was 16.5%.

For `Cc1cc(O)c(NC(=O)c2ccc(C)c([N+](=O)[O-])c2)cc1C`, the inhibition is 3.9%.

In the case of `Cc1ccc2c(=O)cc(C(=O)NCCc3ccc(S(N)(=O)=O)cc3)oc2c1C`, the inhibition is 12.8%.

`Cc1ccc(C(=O)c2ccc(N3CCN(C)CC3)c([N+](=O)[O-])c2)cc1`: the inhibition is 47.4% (active).

Consider `Cc1nc2ccccc2n1C(=O)N1CCOCC1`, for which the inhibition was 11.5%.

With `CC1(C)Cc2cccc(OCC(=O)Nc3nccs3)c2O1`, the inhibition was 42.4% (active).

Consider `CCN1C(=O)C(CC(=O)Nc2cc(C)ccc2C)SC1=Nc1ccc(S(N)(=O)=O)cc1` (stereo unspecified), for which the inhibition was 13.6%.

As for `O=C(NCCOc1ccccc1)c1ccccc1F`, the inhibition was 5.5%.

For the compound `CCc1ccccc1NC1c2ccccc2C(=O)N1c1cccnc1` (stereo unspecified), the inhibition was 41% (active).

Take `CCCCC1=CC2=CC(=O)C(C)(OC(=O)CC)C(=O)C2=CN1CCCOC(C)C` (stereo unspecified): the inhibition was -190%.

As to `O=C(/C=C/c1ccc([N+](=O)[O-])o1)NNC(=O)c1ccc(F)cc1`, the inhibition is 19.8%.

Consider `CCS(=O)(=O)Nc1ccc(C(=O)NCCSc2ccccc2)cc1`, for which the inhibition is 23.1%.

Take `O=C(NC(=S)N1CCCCC1c1cccnc1)c1ccccc1` (stereo unspecified): the inhibition was 46.4% (active).

With `CCOC(=O)C1CCCCN1Cc1ccc(OC)c(OC)c1OC` (stereo unspecified), the inhibition was -4.4%.

Consider `CCc1nnc(NC(=O)CSc2nc3ccccc3c(=O)n2CCCOC)s1`, for which the inhibition is 23.2%.

For `COc1ccccc1C(CNC(=O)c1cccc(NS(=O)(=O)c2ccc(Br)cc2)c1)N(C)C` (stereo unspecified), the inhibition is 0.9%.

As to `COc1cccc(CC2(CO)CCCN(Cc3ccc(OC(F)F)cc3)C2)c1` (stereo unspecified), the inhibition was 10.3%.

On to `Cc1cc(C)nc(SCc2nnc(SCC(=O)OC3CCCCC3)o2)n1`, for which the inhibition was 6.5%.

As to `CCc1ccc(-c2nnn(Cc3nn[nH]n3)n2)cc1`, the inhibition is 41.5% (active).

Consider `O=C(NC1CC1)C1=C[C@H](c2coc3ccccc3c2=O)C[C@H](OCCCCO)O1`, for which the inhibition was -5%.

Take `O=C1c2ccccc2-c2ccccc2NC1O` (stereo unspecified): the inhibition was 14.1%.

Regarding `COc1ccc(C(=O)NN2C(=O)C3C(c4ccccc4)C=CC(c4ccccc4)C3C2=O)cc1` (stereo unspecified), the inhibition was 7%.

Regarding `O=C(O)CN1C(=O)CC(Cc2ccccc2)C1=O` (stereo unspecified), the inhibition was 3.4%.

As to `O=C(CSc1nnc2ccccn12)c1ccccc1`, the inhibition was -1.2%.

Take `CC1Cc2[nH][nH]c(=O)c2C(C2CC2)O1` (stereo unspecified): the inhibition is 19.9%.

For `COc1cccc(N(CC(=O)NCCSc2ccccn2)S(C)(=O)=O)c1`, the inhibition was 40.3% (active).

With `Cc1ccc(S(=O)(=O)N2CCN(S(=O)(=O)N3CCOCC3)CC2)cc1`, the inhibition was 6.5%.

Consider `COc1ccc(/C=C2/C(=O)OCc3cc(OC)c(OC)cc32)c(OC)c1`, for which the inhibition was 20.7%.

Regarding `COc1cc(C(F)(F)F)c(C(=O)N(C)c2ccc(Cl)cc2)cn1`, the inhibition is -0.9%.

Consider `CCCN1C(=O)C(Cc2nc3ccccc3c(=O)n2-c2ccccc2)c2cc(C)ccc21` (stereo unspecified), for which the inhibition was 12.4%.

Take `COc1ccc(N(CC(=O)Nc2ccc(C)cc2C)S(=O)(=O)c2ccccc2[N+](=O)[O-])c(OC)c1`: the inhibition is 10.2%.

`NC(=O)C1CC(=O)N(c2ccc(OCC(=O)NCc3ccccc3)cc2)C1` (stereo unspecified): the inhibition is 5.3%.

With `Nc1nnn(CC(=O)N/N=C/c2ccccc2)n1`, the inhibition was -8.5%.

In the case of `Cc1cc(C)cc(OCC(=O)Nc2ccc(N3CCOCC3)cc2N2CCOCC2)c1`, the inhibition is 17.3%.

For the compound `CC1CN(C(=O)c2ccccc2NS(=O)(=O)c2cccc([N+](=O)[O-])c2)CC(C)O1` (stereo unspecified), the inhibition is 4.5%.

For the compound `OCC1(Cc2ccccc2)CCN(Cc2cc3ccccc3o2)CC1`, the inhibition was 3.7%.

For `Cc1ccc(Cl)c(OCC(=O)N2CCc3ccccc3C2)c1`, the inhibition is 20.7%.

On to `CCOC(=O)c1ccc(COC(=O)CCc2nc(-c3ccccc3)c(-c3ccccc3)o2)cc1`, for which the inhibition was -13.2%.

In the case of `COc1ccc(C(=O)N2CCC(C(=O)Nc3cccc(C)c3)CC2)cc1OC`, the inhibition is 9.3%.

(Values after PubChem BioAssay AID602440 (Sanford-Burnham Center for Chemical Genomics, 2012).)
